Laboratory results taken from PubChem BioAssay AID1159580 (chemical genetic matrix, 2015).
“And” between values parts separate entries of the source, which are not always exact repeats. Equal values may be shown once. Among all 5,500 compounds or so, about 2,000 (36%) were called active. Roughly 18% stayed inconclusive and do not appear here. Cut-off read from the data, not from the text of the source: active = normalized growth mostly below about 0.91 (no sharp cut-off); inconclusive = no clear call, values can overlap the other calls; inactive = mostly above about 0.92. This is one part of the list.

Experiment: chemical genetic growth profiling, strain panel (AID 1159580);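 note: tested at 20 µM; growth read once vehicle control cultures reached saturation at 30 °C; 1 = growth at the plate median or of vehicle wells; lower values mean less growth of the strain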
Conditions: S. cerevisiae deletion strains, growth OD

Measured: normalized growth

c1ccc2c(c1)[nH]c1cnccc12
inactive: locus YAL021C, strain ccr4, active compounds read low 1.01 | locus YAL026C, strain drs2, active compounds read low 1.01 | locus YAL030W, strain snc1, active compounds read low 0.999 | locus YBL061C, strain skt5, active compounds read low 0.991 | locus YBR009C, strain hhf1, active compounds read low 1 | locus YBR021W, strain FUR4, active compounds read low 1.05 | locus YBR023C, strain chs3, active compounds read low 0.993 | locus YBR171W, strain sec66, active compounds read low 0.99 | locus YBR229C, strain ROT2, active compounds read low 1.01 | locus YBR231C, strain swc5, active compounds read low 0.999 | locus YBR279W, strain paf1, active compounds read low 1 | locus YCL011C, strain gbp2, active compounds read low 0.998 | locus YCL016C, strain dcc1, active compounds read low 0.999 | locus YCL029C, strain bik1, active compounds read low 0.975 | locus YCL061C, strain MRC1, active compounds read low 0.997 | locus YCL069W, strain vba3, active compounds read low 1 | locus YCR088W, strain abp1, active compounds read low 1 | locus YDL005C, strain med2, active compounds read low 0.989 | locus YDL035C, strain GPR1, active compounds read low 0.991 | locus YDL040C, strain nat1, active compounds read low 0.995 | locus YDL074C, strain BRE1, active compounds read low 0.977 | locus YDL101C, strain DUN1, active compounds read low 0.986 | locus YDL134C, strain PPH21, active compounds read low 1.08 | locus YDL185W, strain tfp1, active compounds read low 0.954 | locus YDL192W, strain arf1, active compounds read low 0.979 | locus YDR001C, strain nth1, active compounds read low 1 | locus YDR069C, strain doa4, active compounds read low 0.977 | locus YDR101C, strain arx1, active compounds read low 0.961 | locus YDR137W, strain rgp1, active compounds read low 0.958 | locus YDR159W, strain sac3, active compounds read low 1.01 | locus YDR162C, strain NBP2, active compounds read low 1.01 | locus YDR195W, strain ref2 0.995 | locus YDR297W, strain sur2, active compounds read low 0.999 | locus YDR318W, strain mcm21, active compounds read low 1.01 | locus YDR334W, strain swr1, active compounds read low 0.998 | locus YDR335W, strain msn5, active compounds read low 0.999 | locus YDR388W, active compounds read low 0.996 | locus YDR392W, strain spt3, active compounds read low 0.967 | locus YDR502C, strain sam2, active compounds read low 0.994 | locus YEL003W, strain gim4, active compounds read low 1 | locus YEL037C, strain rad23, active compounds read low 1.03 | locus YEL061C, strain CIN8 (second series), active compounds read low 1.01 | locus YEL061C, strain CIN8, active compounds read low 0.99 | locus YER015W, strain faa2, active compounds read low 0.982 | locus YER016W, strain bim1, active compounds read low 0.992 | locus YER110C, active compounds read low 0.964 | locus YER111C, strain swi4, active compounds read low 0.984 | locus YER155C, strain BEM2 (second series), active compounds read low 0.965 | locus YER155C, strain BEM2, active compounds read low 1 | locus YER167W, strain BCK2, active compounds read low 1.02 | locus YFR010W, strain ubp6, active compounds read low 1 | locus YGL078C, strain dbp3, active compounds read low 0.981 | locus YGL086W, strain mad1, active compounds read low 0.948 | locus YGL167C, strain pmr1, active compounds read low 0.998 | locus YGL173C, strain kem1, active compounds read low 0.997 | locus YGL227W, strain vid30, active compounds read low 0.999 | locus YGL240W, strain doc1, active compounds read low 0.991 | locus YGL248W, strain PDE1, active compounds read low 1.01 | locus YGL253W, strain hxk2, active compounds read low 1.01 | locus YGR135W, strain pre9, active compounds read low 1 | locus YGR229C, strain SMI1, active compounds read low 1.02 | locus YGR252W, strain gcn5, active compounds read low 1.19 | locus YHR013C, strain ard1, active compounds read low 1.02 | locus YHR027C, strain rpn1, active compounds read low 0.993 | locus YHR030C, strain SLT2, active compounds read low 1 and 1.03 | locus YHR079C, strain IRE1 (second series), active compounds read low 0.984 | locus YHR079C, strain IRE1, active compounds read low 1.03 | locus YHR094C, strain hxt1, active compounds read low 0.994 | locus YHR129C, strain ARP1, active compounds read low 1 | locus YHR142W, strain chs7, active compounds read low 1.01 | locus YHR200W, strain rpn10, active compounds read low 0.98 | locus YIL066C, strain RNR3, active compounds read low 1.01 | locus YIL073C, strain SPO22, active compounds read low 0.995 | locus YIL125W, strain kgd1, active compounds read low 0.992 | locus YIR030C, strain dcg1, active compounds read low 0.991 | locus YJL092W, strain hpr5, active compounds read low 0.995 | locus YJL095W, strain BCK1 (second series), active compounds read low 0.999 | locus YJL095W, strain BCK1, active compounds read low 1 and 1.01 | locus YJL115W, strain asf1, active compounds read low 0.996 | locus YJL129C, strain trk1, active compounds read low 1.01 | locus YJL134W, strain LCB3, active compounds read low 1 | locus YJL154C, strain vps35, active compounds read low 1 | locus YJL164C, strain tpk1, active compounds read low 1.01 | locus YJL166W, strain qcr8, active compounds read low 1 | locus YJL168C, strain set2, active compounds read low 0.979 | locus YJL187C, strain SWE1 (second series), active compounds read low 0.986 | locus YJL187C, strain SWE1, active compounds read low 0.995 | locus YJR043C, strain POL32, active compounds read low 1.04
